Experiment in all cases: DAPPL (digital affinity profiling via proximity ligation, sequencing); 10 mM Tris-HCl pH 7.5, 50 mM NaCl, 1 mM DTT, 4% glycerol, room temperature, 30 min; GST-TFs on glutathione beads, 16-mer random dsDNA library, 0.1% formaldehyde crosslink after washing; high values mean tight binding
One test concerns the target T1, FLI1 (Homo sapiens, UniProt Q01543 1-452).
T1 sequence: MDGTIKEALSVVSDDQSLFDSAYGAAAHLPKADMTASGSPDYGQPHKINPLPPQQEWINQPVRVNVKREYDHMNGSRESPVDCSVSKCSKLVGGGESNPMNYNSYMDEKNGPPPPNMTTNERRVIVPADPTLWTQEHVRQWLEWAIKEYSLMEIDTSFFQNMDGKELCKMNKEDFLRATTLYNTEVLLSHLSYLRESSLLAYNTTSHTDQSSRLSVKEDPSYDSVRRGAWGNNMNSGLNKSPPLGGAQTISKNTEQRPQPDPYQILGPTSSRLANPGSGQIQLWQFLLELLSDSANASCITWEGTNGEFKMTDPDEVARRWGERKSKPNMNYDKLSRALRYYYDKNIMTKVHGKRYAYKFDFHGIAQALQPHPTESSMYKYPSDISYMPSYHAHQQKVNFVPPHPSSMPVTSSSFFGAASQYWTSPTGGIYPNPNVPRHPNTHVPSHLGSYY
Conditions: protein: recombinant; tags: N-terminal GST; dsDNA, one strand shown. In a few lines:
(§1)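 Yeast served to express human transcription factors as GST fusions, which were then captured on glutathione beads and labelled with DNA barcodes. Pooled with a tag-only sample, they were incubated with 200 nmole of a 16-mer random double-stranded DNA library for 30 min at room temperature in Tris/NaCl/DTT/glycerol buffer, washed, crosslinked with 0.1% formaldehyde, ligated by proximity, amplified by PCR and sequenced. Dividing each hexamer's read frequency for a factor by its frequency for the tag-only sample gives the binding signal.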

In a further test the target is T2, ELK1 (Homo sapiens, UniProt P19419 1-428).
T2 sequence: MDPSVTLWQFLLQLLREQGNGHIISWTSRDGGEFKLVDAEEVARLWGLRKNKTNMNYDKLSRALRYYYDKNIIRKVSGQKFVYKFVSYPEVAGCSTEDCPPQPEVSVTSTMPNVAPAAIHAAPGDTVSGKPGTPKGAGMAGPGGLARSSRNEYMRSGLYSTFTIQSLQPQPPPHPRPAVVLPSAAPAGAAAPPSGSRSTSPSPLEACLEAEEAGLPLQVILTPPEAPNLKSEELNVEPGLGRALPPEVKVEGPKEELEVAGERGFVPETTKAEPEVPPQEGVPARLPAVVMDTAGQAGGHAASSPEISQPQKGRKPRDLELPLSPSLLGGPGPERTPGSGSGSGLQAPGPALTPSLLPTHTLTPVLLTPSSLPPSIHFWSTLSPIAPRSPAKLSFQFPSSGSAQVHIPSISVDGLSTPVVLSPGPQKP
The conditions noted are these: protein: recombinant; tags: N-terminal GST; dsDNA, one strand shown. In short, it runs like this: as §1

A further test concerns the target T3, GABPA (Homo sapiens, UniProt Q06546 1-454).
T3 sequence: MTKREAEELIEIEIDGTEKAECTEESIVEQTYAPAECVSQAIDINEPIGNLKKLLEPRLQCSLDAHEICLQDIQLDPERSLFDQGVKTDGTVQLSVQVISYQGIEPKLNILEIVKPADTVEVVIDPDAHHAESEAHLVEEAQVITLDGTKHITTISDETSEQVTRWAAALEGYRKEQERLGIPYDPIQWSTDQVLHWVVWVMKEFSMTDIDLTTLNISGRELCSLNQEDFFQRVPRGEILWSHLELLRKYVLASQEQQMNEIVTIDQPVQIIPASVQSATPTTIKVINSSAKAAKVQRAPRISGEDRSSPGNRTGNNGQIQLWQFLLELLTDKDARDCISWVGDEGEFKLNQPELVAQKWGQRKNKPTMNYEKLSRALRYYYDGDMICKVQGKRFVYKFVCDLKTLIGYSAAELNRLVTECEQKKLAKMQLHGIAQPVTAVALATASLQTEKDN
The conditions noted are these: protein: recombinant; tags: N-terminal GST; dsDNA, one strand shown. In a few lines:
as §1

The target of another test is T4, ERG (Homo sapiens, UniProt P11308 1-479).
T4 sequence: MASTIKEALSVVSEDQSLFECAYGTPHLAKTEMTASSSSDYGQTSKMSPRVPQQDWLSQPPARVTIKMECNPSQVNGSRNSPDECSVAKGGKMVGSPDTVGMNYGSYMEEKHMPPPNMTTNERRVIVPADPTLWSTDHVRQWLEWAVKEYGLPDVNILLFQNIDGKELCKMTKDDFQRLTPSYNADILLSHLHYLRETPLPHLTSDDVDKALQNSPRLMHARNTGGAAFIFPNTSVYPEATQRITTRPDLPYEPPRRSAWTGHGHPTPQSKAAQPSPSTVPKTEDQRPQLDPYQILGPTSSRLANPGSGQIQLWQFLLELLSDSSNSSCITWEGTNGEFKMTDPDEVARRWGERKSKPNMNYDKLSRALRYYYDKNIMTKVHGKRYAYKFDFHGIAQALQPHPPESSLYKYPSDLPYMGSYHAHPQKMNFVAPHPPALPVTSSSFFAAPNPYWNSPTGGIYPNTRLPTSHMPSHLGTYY
The conditions noted are these: protein: recombinant; tags: N-terminal GST; dsDNA, one strand shown. In a few lines: as §1

In the next test the target is ELF1 (Homo sapiens, UniProt P32519 1-619). Conditions: protein: recombinant; tags: N-terminal GST; dsDNA, one strand shown. In short, it runs like this:
as §1

In the next test the target is T5, EHF (Homo sapiens, UniProt Q9NZC4 1-300).
T5 sequence: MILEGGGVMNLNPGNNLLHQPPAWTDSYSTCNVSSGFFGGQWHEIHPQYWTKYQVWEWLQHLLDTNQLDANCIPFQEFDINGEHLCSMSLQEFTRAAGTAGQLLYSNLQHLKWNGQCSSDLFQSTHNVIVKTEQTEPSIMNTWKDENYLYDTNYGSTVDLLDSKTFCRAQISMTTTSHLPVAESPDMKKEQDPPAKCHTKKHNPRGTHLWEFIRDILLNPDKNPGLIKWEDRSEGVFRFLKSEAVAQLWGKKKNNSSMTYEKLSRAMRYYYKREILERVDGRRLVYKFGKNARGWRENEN
Conditions: protein: recombinant; tags: N-terminal GST; dsDNA, one strand shown. In short, it runs like this:
as §1

In the next test the target is SPI1 (Homo sapiens, UniProt P17947 1-270). The conditions noted are these: protein: recombinant; tags: N-terminal GST; dsDNA, one strand shown. In a few lines: as §1
The target in the next test is SPIB (Homo sapiens, UniProt Q01892 1-262). Conditions: protein: recombinant; tags: N-terminal GST; dsDNA, one strand shown. In a few lines:
as §1

The target of the next test is T6, ELK3 (Homo sapiens, UniProt P41970 1-407).
T6 sequence: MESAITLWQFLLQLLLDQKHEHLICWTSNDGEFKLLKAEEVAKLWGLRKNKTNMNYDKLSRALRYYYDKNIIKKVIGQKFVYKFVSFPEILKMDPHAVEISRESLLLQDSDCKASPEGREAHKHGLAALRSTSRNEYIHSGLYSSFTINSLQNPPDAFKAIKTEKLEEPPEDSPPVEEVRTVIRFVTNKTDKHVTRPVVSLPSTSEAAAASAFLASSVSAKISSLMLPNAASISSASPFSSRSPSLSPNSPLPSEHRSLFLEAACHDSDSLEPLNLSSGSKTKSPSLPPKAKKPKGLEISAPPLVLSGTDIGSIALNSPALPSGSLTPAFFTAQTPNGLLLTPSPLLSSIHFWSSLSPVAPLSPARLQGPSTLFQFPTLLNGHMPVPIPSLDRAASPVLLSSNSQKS
Conditions: protein: recombinant; tags: N-terminal GST; dsDNA, one strand shown. In short, it runs like this:
as §1

Another test has as its target T7, FEV (Homo sapiens, UniProt Q99581 1-238).
T7 sequence: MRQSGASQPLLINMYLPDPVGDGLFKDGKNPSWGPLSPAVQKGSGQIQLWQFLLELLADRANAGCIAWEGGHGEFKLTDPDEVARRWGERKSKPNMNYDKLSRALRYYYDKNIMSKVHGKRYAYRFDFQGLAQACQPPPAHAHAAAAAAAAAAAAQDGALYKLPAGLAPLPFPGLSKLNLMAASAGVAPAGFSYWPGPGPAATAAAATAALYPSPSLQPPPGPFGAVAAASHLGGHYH
Conditions: protein: recombinant; tags: N-terminal GST; dsDNA, one strand shown. In short, it runs like this:
as §1

A further test concerns the target ETV5 (Homo sapiens, UniProt P41161 1-510). The conditions noted are these: protein: recombinant; tags: N-terminal GST; dsDNA, one strand shown. In short, it runs like this: as §1
The next test addresses HSF1 (Homo sapiens, UniProt Q00613 1-529). The conditions noted are these: protein: recombinant; tags: N-terminal GST; chain copies: 3; dsDNA, one strand shown. In short, it runs like this:
as §1

Another test has as its target T8, SPIC (Homo sapiens, UniProt Q8N5J4 1-248).
T8 sequence: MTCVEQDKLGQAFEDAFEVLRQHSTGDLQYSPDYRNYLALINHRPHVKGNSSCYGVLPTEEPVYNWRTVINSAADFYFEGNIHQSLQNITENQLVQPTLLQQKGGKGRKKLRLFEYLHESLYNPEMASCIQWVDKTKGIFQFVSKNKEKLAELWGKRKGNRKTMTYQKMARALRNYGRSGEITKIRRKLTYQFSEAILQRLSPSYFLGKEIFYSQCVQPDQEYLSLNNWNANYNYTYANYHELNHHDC
Conditions: protein: recombinant; tags: N-terminal GST; dsDNA, one strand shown. In short, it runs like this: as §1

The next test concerns the target ELF4 (Homo sapiens, UniProt Q99607 1-663). The conditions noted are these: protein: recombinant; tags: N-terminal GST; dsDNA, one strand shown. In a few lines: as §1
A further test concerns the target T9, ELK4 (Homo sapiens, UniProt P28324-2 1-405).
T9 sequence: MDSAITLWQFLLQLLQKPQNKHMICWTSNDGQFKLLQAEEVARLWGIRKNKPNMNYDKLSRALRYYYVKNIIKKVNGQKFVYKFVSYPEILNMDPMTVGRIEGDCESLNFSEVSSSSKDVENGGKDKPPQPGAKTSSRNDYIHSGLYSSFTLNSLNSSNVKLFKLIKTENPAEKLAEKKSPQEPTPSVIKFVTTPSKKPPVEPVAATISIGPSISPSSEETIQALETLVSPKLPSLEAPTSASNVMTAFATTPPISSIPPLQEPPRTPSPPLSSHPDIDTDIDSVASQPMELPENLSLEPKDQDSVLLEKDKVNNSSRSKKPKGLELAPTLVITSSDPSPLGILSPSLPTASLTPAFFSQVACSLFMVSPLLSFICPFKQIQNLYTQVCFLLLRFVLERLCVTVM
Conditions: protein: recombinant; tags: N-terminal GST; dsDNA, one strand shown. In short, it runs like this:
as §1

The target of the next test is T10, ETV2 (Homo sapiens, UniProt O00321 1-342).
T10 sequence: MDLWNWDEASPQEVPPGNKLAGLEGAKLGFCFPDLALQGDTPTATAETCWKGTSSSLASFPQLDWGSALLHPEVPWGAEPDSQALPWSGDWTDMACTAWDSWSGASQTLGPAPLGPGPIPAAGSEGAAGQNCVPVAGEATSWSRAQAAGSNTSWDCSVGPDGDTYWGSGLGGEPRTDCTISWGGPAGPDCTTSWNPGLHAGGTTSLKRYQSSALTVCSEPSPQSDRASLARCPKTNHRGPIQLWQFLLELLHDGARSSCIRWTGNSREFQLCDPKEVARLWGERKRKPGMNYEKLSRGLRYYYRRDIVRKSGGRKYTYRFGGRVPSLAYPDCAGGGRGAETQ
The conditions noted are these: protein: recombinant; tags: N-terminal GST; dsDNA, one strand shown. In short, it runs like this: as §1

The next test has as its target T11, ELF3 (Homo sapiens, UniProt P78545 1-371).
T11 sequence: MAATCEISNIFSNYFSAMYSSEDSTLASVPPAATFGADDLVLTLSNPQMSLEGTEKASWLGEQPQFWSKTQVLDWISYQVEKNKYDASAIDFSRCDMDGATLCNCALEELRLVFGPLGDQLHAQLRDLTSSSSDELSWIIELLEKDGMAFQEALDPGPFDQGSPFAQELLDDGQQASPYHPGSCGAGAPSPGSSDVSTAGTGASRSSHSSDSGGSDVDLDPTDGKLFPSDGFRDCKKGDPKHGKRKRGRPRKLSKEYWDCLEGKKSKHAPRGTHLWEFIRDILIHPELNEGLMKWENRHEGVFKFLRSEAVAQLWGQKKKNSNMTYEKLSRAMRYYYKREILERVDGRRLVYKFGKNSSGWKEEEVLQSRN
The conditions noted are these: protein: recombinant; tags: N-terminal GST; dsDNA, one strand shown. In short, it runs like this:
as §1

The next test has as its target CRX (Homo sapiens, UniProt O43186 1-299). Conditions: protein: recombinant; tags: N-terminal GST; dsDNA, one strand shown. In short, it runs like this: as §1
Another test concerns the target ETV1 (Homo sapiens, UniProt P50549 1-477). The conditions noted are these: protein: recombinant; tags: N-terminal GST; dsDNA, one strand shown. In a few lines:
as §1

ELF1, sequence (P32519 whole entry): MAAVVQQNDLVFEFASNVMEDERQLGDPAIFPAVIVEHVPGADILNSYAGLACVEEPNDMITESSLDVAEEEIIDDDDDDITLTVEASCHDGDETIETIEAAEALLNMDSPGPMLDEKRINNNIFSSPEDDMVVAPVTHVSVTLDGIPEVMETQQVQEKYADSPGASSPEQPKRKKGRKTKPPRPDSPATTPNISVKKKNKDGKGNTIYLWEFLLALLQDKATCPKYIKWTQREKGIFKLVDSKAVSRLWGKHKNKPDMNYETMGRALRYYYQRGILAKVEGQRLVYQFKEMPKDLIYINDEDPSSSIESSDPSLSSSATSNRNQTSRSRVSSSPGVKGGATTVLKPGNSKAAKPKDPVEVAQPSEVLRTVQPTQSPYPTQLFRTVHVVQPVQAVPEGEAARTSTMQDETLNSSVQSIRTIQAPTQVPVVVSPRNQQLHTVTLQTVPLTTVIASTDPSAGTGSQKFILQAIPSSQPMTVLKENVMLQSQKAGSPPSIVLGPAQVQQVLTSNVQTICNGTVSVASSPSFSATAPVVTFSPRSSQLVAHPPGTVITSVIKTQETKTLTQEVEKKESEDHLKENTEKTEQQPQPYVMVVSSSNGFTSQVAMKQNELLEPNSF
ETV1, sequence (P50549 whole entry): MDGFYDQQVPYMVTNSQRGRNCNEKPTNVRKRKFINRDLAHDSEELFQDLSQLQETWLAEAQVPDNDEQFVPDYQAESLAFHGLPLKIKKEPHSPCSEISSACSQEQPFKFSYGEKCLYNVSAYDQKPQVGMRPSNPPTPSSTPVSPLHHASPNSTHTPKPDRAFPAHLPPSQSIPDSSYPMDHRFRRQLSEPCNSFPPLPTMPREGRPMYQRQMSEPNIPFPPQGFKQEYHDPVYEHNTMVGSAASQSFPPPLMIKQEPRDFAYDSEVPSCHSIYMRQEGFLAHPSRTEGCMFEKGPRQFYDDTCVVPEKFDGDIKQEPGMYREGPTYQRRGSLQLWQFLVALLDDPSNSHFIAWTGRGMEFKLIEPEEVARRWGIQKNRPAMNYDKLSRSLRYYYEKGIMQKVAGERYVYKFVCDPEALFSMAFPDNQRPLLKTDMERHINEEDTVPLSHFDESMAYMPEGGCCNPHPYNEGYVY
ELF4, sequence (Q99607 whole entry): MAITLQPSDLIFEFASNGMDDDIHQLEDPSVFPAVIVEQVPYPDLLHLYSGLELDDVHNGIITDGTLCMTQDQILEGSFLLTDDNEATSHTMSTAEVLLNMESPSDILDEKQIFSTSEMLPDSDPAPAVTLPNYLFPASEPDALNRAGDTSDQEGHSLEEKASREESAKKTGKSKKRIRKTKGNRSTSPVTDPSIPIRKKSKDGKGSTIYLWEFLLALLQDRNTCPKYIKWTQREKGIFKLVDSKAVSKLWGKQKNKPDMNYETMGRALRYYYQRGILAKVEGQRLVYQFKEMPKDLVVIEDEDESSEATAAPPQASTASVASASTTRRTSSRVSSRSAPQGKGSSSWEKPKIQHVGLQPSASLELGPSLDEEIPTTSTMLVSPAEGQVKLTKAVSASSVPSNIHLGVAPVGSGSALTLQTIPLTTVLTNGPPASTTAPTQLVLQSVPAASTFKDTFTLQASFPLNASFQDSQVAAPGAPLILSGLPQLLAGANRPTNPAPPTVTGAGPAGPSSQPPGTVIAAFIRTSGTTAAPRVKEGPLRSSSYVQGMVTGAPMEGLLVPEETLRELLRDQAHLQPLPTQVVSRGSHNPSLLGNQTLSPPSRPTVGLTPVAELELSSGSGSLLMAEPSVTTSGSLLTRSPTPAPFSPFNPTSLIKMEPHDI
ETV5, sequence (P41161 whole entry): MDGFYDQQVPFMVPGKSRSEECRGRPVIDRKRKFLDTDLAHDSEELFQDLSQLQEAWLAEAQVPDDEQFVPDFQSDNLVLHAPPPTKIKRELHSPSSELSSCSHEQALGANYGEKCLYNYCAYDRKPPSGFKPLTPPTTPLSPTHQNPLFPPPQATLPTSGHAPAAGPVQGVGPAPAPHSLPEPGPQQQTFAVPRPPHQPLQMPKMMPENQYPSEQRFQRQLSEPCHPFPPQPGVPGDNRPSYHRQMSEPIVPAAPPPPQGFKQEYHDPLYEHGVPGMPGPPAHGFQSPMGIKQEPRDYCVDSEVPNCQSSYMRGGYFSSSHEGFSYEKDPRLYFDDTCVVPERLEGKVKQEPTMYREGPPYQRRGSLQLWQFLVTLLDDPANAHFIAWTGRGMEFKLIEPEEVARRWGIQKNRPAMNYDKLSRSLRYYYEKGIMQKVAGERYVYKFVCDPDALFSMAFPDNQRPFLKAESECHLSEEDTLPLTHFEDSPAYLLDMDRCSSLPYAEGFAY
HSF1, sequence (Q00613 whole entry): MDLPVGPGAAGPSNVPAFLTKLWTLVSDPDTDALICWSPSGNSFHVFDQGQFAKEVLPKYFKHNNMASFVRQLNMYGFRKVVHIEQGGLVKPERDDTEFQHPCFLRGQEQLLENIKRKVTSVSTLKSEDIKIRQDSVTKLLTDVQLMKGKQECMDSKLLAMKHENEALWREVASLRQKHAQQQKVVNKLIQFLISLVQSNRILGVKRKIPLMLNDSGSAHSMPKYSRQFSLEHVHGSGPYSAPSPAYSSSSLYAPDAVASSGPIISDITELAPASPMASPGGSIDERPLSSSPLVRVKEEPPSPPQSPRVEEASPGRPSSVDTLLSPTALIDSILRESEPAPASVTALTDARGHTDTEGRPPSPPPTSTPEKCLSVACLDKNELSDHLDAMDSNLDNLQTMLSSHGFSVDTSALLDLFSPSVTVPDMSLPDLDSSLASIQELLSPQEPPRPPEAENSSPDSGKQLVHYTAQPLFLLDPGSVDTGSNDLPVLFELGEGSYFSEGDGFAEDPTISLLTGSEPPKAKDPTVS
CRX, sequence (O43186 whole entry): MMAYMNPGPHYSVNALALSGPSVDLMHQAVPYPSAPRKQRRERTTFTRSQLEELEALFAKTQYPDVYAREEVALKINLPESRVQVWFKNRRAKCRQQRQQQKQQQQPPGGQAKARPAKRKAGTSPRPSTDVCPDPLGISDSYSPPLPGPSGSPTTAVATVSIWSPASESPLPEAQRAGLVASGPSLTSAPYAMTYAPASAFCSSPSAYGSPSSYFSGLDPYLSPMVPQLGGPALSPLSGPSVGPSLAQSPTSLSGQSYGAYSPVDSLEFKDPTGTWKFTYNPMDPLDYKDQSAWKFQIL
SPIB, sequence (Q01892 whole entry): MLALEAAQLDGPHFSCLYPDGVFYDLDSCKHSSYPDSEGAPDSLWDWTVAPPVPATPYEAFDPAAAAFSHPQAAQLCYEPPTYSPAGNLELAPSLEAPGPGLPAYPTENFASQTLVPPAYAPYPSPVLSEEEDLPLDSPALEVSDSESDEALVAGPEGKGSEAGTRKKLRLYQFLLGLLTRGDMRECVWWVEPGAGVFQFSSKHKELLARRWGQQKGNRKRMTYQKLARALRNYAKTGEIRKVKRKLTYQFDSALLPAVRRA

In the case of ACGTTA, the binding signal with FLI1 is 1.11 fold enrichment (6-mer frequency, TF over GST control); with ELK1, 1.14 fold enrichment (6-mer frequency, TF over GST control); with GABPA, 1.11 fold enrichment (6-mer frequency, TF over GST control); in the test with ERG it was 1.21 fold enrichment (6-mer frequency, TF over GST control); with ELF1, 1.19 fold enrichment (6-mer frequency, TF over GST control); with EHF it was 1.11 fold enrichment (6-mer frequency, TF over GST control). The binding signal with SPI1 is 1.19 fold enrichment (6-mer frequency, TF over GST control); in the test with SPIB it was 1.06 fold enrichment (6-mer frequency, TF over GST control); with ELK3 it was 1.3 fold enrichment (6-mer frequency, TF over GST control); in the test with FEV, 1.13 fold enrichment (6-mer frequency, TF over GST control); in the test with ETV5, 1.11 fold enrichment (6-mer frequency, TF over GST control); with HSF1, 1.04 fold enrichment (6-mer frequency, TF over GST control). The binding signal with SPIC is 1.18 fold enrichment (6-mer frequency, TF over GST control); with ELF4, 1.11 fold enrichment (6-mer frequency, TF over GST control); with ELK4, 1.03 fold enrichment (6-mer frequency, TF over GST control); in the test with ETV2 it was 1.28 fold enrichment (6-mer frequency, TF over GST control); with ELF3, 1.09 fold enrichment (6-mer frequency, TF over GST control); with CRX, 1.17 fold enrichment (6-mer frequency, TF over GST control). Besides, the binding signal with ETV1 was 1.05 fold enrichment (6-mer frequency, TF over GST control).

The values above are taken from publication PMC7862700, “An all-to-all approach to the identification of sequence-specific readers for epigenetic DNA modifications on cytosine”.
